Experimental data: PubChem BioAssay (NCI)
This is part of a sample that, as a whole, favours compounds with a hit. Of some 79,000 tested, about 15% had one in any assay. Cut-off read from the data, not from the text of the source: active = growth inhibition above about 70%; inactive = the rest.

What was measured:
[1] = NCI Yeast Anticancer Drug Screen. Data for the rad50 strain (AID 155);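 note: 0% = growth of vehicle-only cultures of the same strain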; conditions: S. cerevisiae rad50 strain growth inhibition; at 50.0 µM; active compounds read high
Procedure, shortened: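 Cells are treated with compound, grown, and their growth is then scored against vehicle-only cultures of the same repair-deficient yeast strain.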

[2] = NCI Yeast Anticancer Drug Screen. Data for the mec2-1 strain (AID 157); conditions: S. cerevisiae mec2-1 strain, at 50.0 µM, active compounds read high
Procedure, shortened: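 Cells of the genetically defined mec2-1 yeast strain are incubated with test compound. Inhibition of growth is calculated against vehicle-treated controls.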

[3] = NCI Yeast Anticancer Drug Screen. Data for the sgs1 mgt1 strain (AID 161);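 note: 0% = growth of cultures given vehicle only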; conditions: S. cerevisiae sgs1 mgt1 strain, at 50.0 µM, active compounds read high
Procedure, shortened: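 Genetically altered yeast, compound exposure, growth inhibition relative to vehicle.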

[4] = NCI Yeast Anticancer Drug Screen. Data for the cln2 rad14 strain (AID 165);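 note: 0% = growth equal to vehicle treated cultures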; conditions: S. cerevisiae cln2 rad14 strain, at 50.0 µM, active compounds read high
Procedure, shortened: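 The screen exposed genetically defined yeast (cln2 rad14) to test compounds and scored growth inhibition relative to vehicle-treated controls.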

[5] = NCI Yeast Anticancer Drug Screen. Data for the bub3 strain (AID 167); conditions: S. cerevisiae bub3 mutant strain, at 50.0 µM, active compounds read high
Procedure, shortened: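 Part of a panel of yeast mutants defective in DNA damage repair or cell cycle regulation. Each strain is grown with compound, and inhibition is calculated relative to solvent-treated cultures.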

[6] = NCI Yeast Anticancer Drug Screen. Data for the mlh1 rad18 strain (AID 175); conditions: S. cerevisiae mlh1 rad18 strain growth inhibition; at 50.0 µM; active compounds read high
Procedure, shortened: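 Compound-treated yeast growth, normalised to vehicle controls. Strain bears defined DNA repair mutations.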

Measured: growth inhibition

CC/C(=N\N=C(/CC)c1cccs1)c1cccs1
inactive: [1] 25.5% | [2] -6.4% | [3] -10.7% | [4] 3.35% | [5] 13.1% | [6] -3.75%

Cc1ccc2c(N(C)C)cc(N(C)C)nc2c1C
inactive: [1] -0.15% | [2] 4.4% | [3] -9.2% | [4] -48% | [5] -1.1% | [6] 15.5%

C=CCNC(=S)/N=C/c1c(O)c2ccccc2oc1=O
inactive: [1] -33.5% | [2] -29.6% | [3] -43% | [4] -33.6% | [5] -53% | [6] -46.9%

CCN=c1c([N+](=O)[O-])c(NC(=O)c2ccccc2)sn1CC
inactive: [1] -9.1% | [2] -5.65% | [3] -5.5% | [4] 28% | [5] -7.75% | [6] -5.7%

O=S(=O)(Nc1ncccn1)c1ccc(N=NSC2=NC=NC3=NC=NC32)cc1 (stereo not given)
inactive: [1] 21.3% | [2] 17.4% | [3] 20.5% | [4] 4% | [5] 0.05% | [6] 11.8%

COC(=O)CCS(=O)(=O)Cc1ccccc1
inactive: [1] 0.95% | [2] -1.3% | [3] -6.95% | [4] -7.9% | [5] -1.65% | [6] -0.5%

COc1ccc(C2C(C#N)=C(N)NC(=O)C2C(N)=O)cc1 (stereo not given)
inactive: [1] -12.6% | [2] -11.8% | [3] -16.8% | [4] -0.1% | [5] -4.05% | [6] -19.4%

CC(=O)n1ccc(=O)[nH]c1=O
inactive: [1] 8.9% | [2] 0.2% | [3] 0.45% | [4] -38.8% | [5] -11.9% | [6] 16.4%

COc1cc(\C=N/N=C/C=C/c2ccccc2)cc(OC)c1OC
inactive: [1] 0.55% | [2] 42.3% | [3] 7.95% | [4] -10.7% | [5] 38.4% | [6] 15.5%

C=CCOC(=O)Nc1ccc(S(=O)(=O)N2CCCCC2)cc1
inactive: [1] 9% | [2] 6.1% | [3] 2.95% | [4] -17.4% | [5] 17.6% | [6] -5.15%

COc1cccc(C2OC(N)=C(O)C2=O)c1 (stereo not given)
inactive: [1] -10.8% | [2] 1.9% | [3] 3.6% | [4] -11.2% | [5] 2.45% | [6] 22.2%

CC1CCC2C(C(=O)O[C@H]3C4C=CO[C@@H](OC5OC(CO)C(O)C(O)C5O)C4[C@@]4(CO)O[C@@H]34)=CO[C@@H](OC3OC(CO)C(O)C(O)C3O)C12 (stereo not given in full)
inactive: [1] -12.3% | [2] -32.5% | [3] -18.6% | [4] 4.2% | [5] -12.8% | [6] -11.4%

C=CC1C(C[C@@H]2c3cc(O)c(O)cc3CCN2C(C)=O)C(C(=O)OC)=CO[C@H]1OC1OC(CO)C(O)C(O)C1O (stereo not given in full)
inactive: [1] -1.15% | [2] -38.4% | [3] -32.8% | [4] 14.8% | [5] -35% | [6] 19.4%

CCCCOC(=O)c1ccc(OCCCC)cc1
inactive: [1] 23.6% | [2] 19.6% | [3] 16.6% | [4] 13.2% | [5] 10.5% | [6] 17.8%

O=C(c1cccc(Cl)c1)c1cccc(Cl)c1
inactive: [1] 1.2% | [2] -14.8% | [3] -0.9% | [4] 2.35% | [5] 5.15% | [6] -3.25%

O=C(NCCCl)NCc1ccccc1
inactive: [1] -10.9% | [2] 2.35% | [3] 1.4% | [4] -40.1% | [5] -15.2% | [6] -2%

NC(=O)N/N=C1\CC2CC1C1CCCC21 (stereo not given)
inactive: [1] 8.05% | [2] 5.35% | [3] -1.75% | [4] -0.5% | [5] -8.9% | [6] 15.3%

CC1(C)[C@@H]2C[C@H]1[C@@H](Cc1cccc(C[C@H]3c4cc(-c5ccccn5)ncc4[C@H]4C[C@@H]3C4(C)C)c1)c1cc(-c3ccccn3)ncc12
inactive: [1] 45.4% | [2] 28.2% | [3] 45.4% | [4] 16.8% | [5] 45.9% | [6] 45.4%

CCOC(=O)C(C(C)=O)C(CC(=O)OC)NC(=O)OCc1ccccc1 (stereo not given)
inactive: [1] -24.5% | [2] -21.9% | [3] -60.6% | [4] -57.2% | [5] -32.2% | [6] -35.5%

O=C(O)CNC(=O)OCc1ccccc1
inactive: [1] -35.9% | [2] -16.4% | [3] -35.5% | [4] -45.8% | [5] 1.55% | [6] -19.4%

NC(=O)CS(=O)CC(N)C(=O)O (stereo not given)
inactive: [1] -5.9% | [2] -34.4% | [3] -46% | [4] -57.1% | [5] -10.9% | [6] -29.6%

C#CCNC(=O)NCCCl
inactive: [1] 18.9% | [2] -3.45% | [3] -0.3% | [4] -34.1% | [5] 27.9% | [6] 2.65%

O=C1OC(c2cccc(C(F)(F)F)c2)c2ccc3ccccc3c21 (stereo not given)
inactive: [1] 14.3% | [2] -0.45% | [3] 10.7% | [4] 18.1% | [5] 10.8% | [6] 22.8%

CCOC(=O)Nc1nc2cc(C(=O)OC)n(C)c2s1
inactive: [1] 19.4% | [2] 23.6% | [3] 25.7% | [4] 11.1% | [5] 7.4% | [6] 18.9%

Cc1cc(=O)[nH]c(NNC(=S)NC2CCCCC2)n1
inactive: [1] -17.4% | [2] -41.8% | [3] 10.9% | [4] 2.85% | [5] -28.4% | [6] -18.6%

N=c1ncn(Cc2ccccc2)c2nc[nH]c12
inactive: [1] -2.4% | [2] 2% | [3] 1.3% | [4] -3.6% | [5] 10% | [6] -4%

Cc1c(C#N)c(N)[nH]c(=S)c1C#N
inactive: [1] 5.5% | [2] 20.2% | [3] 4.95% | [4] 1.25% | [5] 0.45% | [6] 11.3%

CCCCNC(=O)OCc1cnc(C)n1Cc1ccccc1
inactive: [1] 2.8% | [2] -0.3% | [3] 6% | [4] 4.95% | [5] 4.1% | [6] 10.2%

COc1nc(Cl)nc(C(N)=O)c1N
inactive: [1] 7.95% | [2] 9.9% | [3] -11.5% | [4] -11.1% | [5] -2.65% | [6] -4.85%

Cn1c(C=O)cc2c(Cl)nccc21
inactive: [1] -35.5% | [2] -17.4% | [3] -11.8% | [4] -54.9% | [5] -10.1% | [6] -1.15%

O=[N+]([O-])c1ccc(Cl)c(C(F)(F)F)c1
inactive: [1] -0.8% | [2] 5.2% | [3] 4% | [4] -2.75% | [5] 1.2% | [6] -15.7%

CC(=O)Nc1cccc(S(=O)(=O)c2cccc(NC(C)=O)c2)c1
inactive: [1] -9.8% | [2] -10.1% | [3] -7.55% | [4] -66.5% | [5] 8.1% | [6] -10.3%

C=CCSc1nc2ccc(N=Cc3ccc([N+](=O)[O-])cc3)cc2s1
inactive: [1] 2.05% | [2] -12.5% | [3] -8.7% | [4] -14.6% | [5] 5.95% | [6] -21.2%

Cc1ccc(/C=C/C(=O)/C=C/c2ccc(C)cc2)cc1
inactive: [1] 9.05% | [2] 9.25% | [3] 15.6% | [4] -2.6% | [5] 23.6% | [6] 18.7%

CCOc1ccc(NC(=O)CCc2nnc(SC)o2)cc1
inactive: [1] 20.5% | [2] -17.2% | [3] -4.75% | [4] -16.4% | [5] 29.1% | [6] 23.2%

CC(C)N1C(=O)NC(=O)C12CCN(Cc1ccccc1)CC2
inactive: [1] -1.5% | [2] -1.65% | [3] -5.9% | [4] -1.7% | [5] 11.6% | [6] -13.7%

CC(=O)Nc1cc2c(cc1[N+](=O)[O-])-c1ccc([N+](=O)[O-])cc1C2=O
inactive: [1] 3.9% | [2] 4.4% | [3] 5.8% | [4] 3.2% | [5] 13% | [6] -9.8%

COCn1c(C(=O)c2ccc(OC)cc2)cc2ccccc21
inactive: [1] 7.45% | [2] 11.8% | [3] -3.9% | [4] -11.5% | [5] 16.1% | [6] 23.4%

Brc1ccc[n+](CCc2ccccc2)c1
inactive: [1] -2.7% | [2] 15.1% | [3] -6.7% | [4] 7.75% | [5] 5.7% | [6] 9.5%

COc1cc2c(cc1OC)C1CC(O)(c3nccc4cc(OC)c(OC)cc34)CCN1CC2 (stereo not given)
inactive: [1] 21.1% | [2] -1.8% | [3] -3.9% | [4] 10.7% | [5] -1.3% | [6] -14.1%
